For some assays here: Potency and affinity values are given separately.
Assays:
Set-up in all cases: scale not given: direction of the effect not stated beside the values
[1] = target: Protein translocase subunit SecA (Escherichia coli (strain K12)) (UniProt P10408); test: Assay to Identify E. coli SecA ATPase Inhibitors; type: functional; conditions: 30 µM
[2] = target: T1, Ubiquitin-activating enzyme e1, putative (Leishmania donovani (strain BPK282A1)) (UniProt E9BSI1); test: Leishmania donovani Ubiquitin Activating Enzyme (LdE1); type: functional; conditions: 30 µM
T1 sequence (whole entry): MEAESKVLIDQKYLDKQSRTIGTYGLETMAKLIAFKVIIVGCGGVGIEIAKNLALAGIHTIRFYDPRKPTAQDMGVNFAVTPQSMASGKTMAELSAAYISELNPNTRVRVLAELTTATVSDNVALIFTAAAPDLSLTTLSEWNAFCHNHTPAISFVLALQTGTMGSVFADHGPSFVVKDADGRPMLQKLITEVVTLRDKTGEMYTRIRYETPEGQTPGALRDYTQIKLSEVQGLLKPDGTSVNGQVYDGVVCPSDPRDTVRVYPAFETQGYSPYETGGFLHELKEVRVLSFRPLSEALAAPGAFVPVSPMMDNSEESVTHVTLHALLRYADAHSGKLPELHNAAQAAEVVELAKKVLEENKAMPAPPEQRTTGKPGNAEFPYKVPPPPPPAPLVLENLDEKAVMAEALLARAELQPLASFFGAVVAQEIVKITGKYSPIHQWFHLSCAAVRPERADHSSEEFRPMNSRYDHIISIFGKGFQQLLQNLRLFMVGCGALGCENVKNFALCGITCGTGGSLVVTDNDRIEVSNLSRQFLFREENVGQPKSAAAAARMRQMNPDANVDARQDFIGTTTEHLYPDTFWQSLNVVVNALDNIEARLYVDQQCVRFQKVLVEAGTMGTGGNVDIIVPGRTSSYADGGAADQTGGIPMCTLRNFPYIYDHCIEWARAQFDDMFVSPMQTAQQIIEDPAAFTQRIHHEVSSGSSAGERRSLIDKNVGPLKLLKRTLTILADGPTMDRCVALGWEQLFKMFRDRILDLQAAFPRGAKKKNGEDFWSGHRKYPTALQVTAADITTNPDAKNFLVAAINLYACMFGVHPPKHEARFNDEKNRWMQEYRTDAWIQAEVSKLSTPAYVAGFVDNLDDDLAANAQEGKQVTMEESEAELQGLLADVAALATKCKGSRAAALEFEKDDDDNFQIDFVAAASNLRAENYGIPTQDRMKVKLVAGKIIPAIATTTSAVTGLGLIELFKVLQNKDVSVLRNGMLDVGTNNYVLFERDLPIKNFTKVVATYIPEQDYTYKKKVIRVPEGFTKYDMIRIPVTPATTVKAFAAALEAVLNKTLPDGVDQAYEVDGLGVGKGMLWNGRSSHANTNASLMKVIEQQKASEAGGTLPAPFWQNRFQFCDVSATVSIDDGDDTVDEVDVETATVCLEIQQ

[3] = target: AMP-activated protein kinase, AMPK (Homo sapiens) (UniProt P54646+O43741+P54619+Q9UGJ0+Q9Y478+Q13131+Q9UGI9); test: AMP-dependent Kinase enzyme assay. An in vitro enzyme assay that detects ADP turnover that is directly proportional to AMPK activity. This uses naive AMPK that is activated during the assay with MK-8722; type: functional; conditions: 30 µM
[4] = target: Sialic acid-binding Ig-like lectin 9 (Homo sapiens) (UniProt Q9Y336); test: Hs-Siglec9 ALPHAscreen SOP 20170721; conditions: 10 µM
Trypanosoma cruzi = test: Trypanosoma cruzi phosphomannomutase and mannose-1-phosphate guanylyltransferase assay; type: functional; conditions: 10 µM
[5] = target: T2, Arginase-2, mitochondrial (Homo sapiens) (UniProt P78540); test: in vitro enzyme assay to detect the production of urea directly proportional to the activity of Arginase II; type: functional; conditions: 33.3 µM; further: in the data most compounds retested in dose-response had high values
T2 sequence (whole entry): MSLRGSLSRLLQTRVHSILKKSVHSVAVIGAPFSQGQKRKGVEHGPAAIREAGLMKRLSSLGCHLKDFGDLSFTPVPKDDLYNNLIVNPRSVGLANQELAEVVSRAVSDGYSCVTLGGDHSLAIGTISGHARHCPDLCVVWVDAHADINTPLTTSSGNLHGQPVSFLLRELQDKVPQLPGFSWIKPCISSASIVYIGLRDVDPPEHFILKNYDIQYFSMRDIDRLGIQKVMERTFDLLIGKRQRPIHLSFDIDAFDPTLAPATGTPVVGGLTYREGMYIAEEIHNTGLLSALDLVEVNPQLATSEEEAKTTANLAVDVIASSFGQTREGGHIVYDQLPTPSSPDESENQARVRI

[6] = target: T3, Proteasome subunit beta (Trypanosoma cruzi) (UniProt O96673); test: Trypanosoma cruzi proteasome chymotrypsin-like activity (TcProtChymo) assay.; further: in the data most compounds retested in dose-response had high values; type: functional; conditions: 9.37 µM
T3 sequence (whole entry): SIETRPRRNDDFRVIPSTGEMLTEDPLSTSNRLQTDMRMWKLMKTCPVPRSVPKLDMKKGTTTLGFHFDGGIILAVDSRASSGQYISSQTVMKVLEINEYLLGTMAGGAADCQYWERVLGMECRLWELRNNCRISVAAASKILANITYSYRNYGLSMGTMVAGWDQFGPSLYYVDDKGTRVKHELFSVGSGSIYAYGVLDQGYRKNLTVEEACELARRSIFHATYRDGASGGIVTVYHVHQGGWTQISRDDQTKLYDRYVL

Homo sapiens = species: Homo sapiens; test: To identify inhibition of the IFN signalling (Jak-Stat) pathway via expression of an eGFP reporter gene under the control of an IFN-stimulated response element (ISRE) containing MxA promoter.; type: functional; conditions: 30 µM
[7] = target: T4, Tyrosyl-tRNA synthetase, putative (Trypanosoma cruzi (strain CL Brener)) (UniProt Q4DSP6); test: Trypanosoma cruzi tyrosyl tRNA synthetase (TcYRS) _High Tyrosine SOP; type: functional; conditions: 30 µM; further: in the data most compounds retested in dose-response had high values
T4 sequence (whole entry): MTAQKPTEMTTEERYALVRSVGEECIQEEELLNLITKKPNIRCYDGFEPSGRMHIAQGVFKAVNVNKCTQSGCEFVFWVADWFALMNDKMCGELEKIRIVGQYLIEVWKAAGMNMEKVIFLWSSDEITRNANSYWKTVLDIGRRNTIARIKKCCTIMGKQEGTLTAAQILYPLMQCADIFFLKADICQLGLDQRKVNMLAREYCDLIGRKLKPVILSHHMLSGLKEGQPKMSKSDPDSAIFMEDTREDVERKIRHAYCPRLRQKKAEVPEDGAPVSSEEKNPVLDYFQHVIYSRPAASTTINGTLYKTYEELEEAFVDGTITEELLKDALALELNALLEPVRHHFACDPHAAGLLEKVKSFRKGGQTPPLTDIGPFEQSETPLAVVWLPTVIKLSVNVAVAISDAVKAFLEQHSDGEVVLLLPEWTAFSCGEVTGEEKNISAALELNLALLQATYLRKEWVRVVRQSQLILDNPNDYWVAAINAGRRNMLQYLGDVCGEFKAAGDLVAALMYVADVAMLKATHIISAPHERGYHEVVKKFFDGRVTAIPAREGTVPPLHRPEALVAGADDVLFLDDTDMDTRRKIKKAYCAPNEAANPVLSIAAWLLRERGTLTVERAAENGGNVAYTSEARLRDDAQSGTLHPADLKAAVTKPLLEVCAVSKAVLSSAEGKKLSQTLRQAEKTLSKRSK

[8] = target: T4, Tyrosyl-tRNA synthetase, putative (Trypanosoma cruzi (strain CL Brener)); test: Trypanosoma cruzi tyrosyl tRNA synthetase (TcYRS) SOP; type: functional; conditions: 30 µM
[9] = target: Chromo domain-containing protein 1 (Saccharomyces cerevisiae (strain ATCC 204508 / S288c) (Baker's yeast)) (UniProt P32657); test: ScCHD-1 Enzyme Inhibition Assay; type: functional; conditions: 30 µM; further: in the data most compounds retested in dose-response had high values
Chromo domain-containing protein 1 (Saccharomyces cerevisiae (strain ATCC 204508 / S288c) (Baker's yeast)), sequence (P32657 whole entry, the tested form may be a part): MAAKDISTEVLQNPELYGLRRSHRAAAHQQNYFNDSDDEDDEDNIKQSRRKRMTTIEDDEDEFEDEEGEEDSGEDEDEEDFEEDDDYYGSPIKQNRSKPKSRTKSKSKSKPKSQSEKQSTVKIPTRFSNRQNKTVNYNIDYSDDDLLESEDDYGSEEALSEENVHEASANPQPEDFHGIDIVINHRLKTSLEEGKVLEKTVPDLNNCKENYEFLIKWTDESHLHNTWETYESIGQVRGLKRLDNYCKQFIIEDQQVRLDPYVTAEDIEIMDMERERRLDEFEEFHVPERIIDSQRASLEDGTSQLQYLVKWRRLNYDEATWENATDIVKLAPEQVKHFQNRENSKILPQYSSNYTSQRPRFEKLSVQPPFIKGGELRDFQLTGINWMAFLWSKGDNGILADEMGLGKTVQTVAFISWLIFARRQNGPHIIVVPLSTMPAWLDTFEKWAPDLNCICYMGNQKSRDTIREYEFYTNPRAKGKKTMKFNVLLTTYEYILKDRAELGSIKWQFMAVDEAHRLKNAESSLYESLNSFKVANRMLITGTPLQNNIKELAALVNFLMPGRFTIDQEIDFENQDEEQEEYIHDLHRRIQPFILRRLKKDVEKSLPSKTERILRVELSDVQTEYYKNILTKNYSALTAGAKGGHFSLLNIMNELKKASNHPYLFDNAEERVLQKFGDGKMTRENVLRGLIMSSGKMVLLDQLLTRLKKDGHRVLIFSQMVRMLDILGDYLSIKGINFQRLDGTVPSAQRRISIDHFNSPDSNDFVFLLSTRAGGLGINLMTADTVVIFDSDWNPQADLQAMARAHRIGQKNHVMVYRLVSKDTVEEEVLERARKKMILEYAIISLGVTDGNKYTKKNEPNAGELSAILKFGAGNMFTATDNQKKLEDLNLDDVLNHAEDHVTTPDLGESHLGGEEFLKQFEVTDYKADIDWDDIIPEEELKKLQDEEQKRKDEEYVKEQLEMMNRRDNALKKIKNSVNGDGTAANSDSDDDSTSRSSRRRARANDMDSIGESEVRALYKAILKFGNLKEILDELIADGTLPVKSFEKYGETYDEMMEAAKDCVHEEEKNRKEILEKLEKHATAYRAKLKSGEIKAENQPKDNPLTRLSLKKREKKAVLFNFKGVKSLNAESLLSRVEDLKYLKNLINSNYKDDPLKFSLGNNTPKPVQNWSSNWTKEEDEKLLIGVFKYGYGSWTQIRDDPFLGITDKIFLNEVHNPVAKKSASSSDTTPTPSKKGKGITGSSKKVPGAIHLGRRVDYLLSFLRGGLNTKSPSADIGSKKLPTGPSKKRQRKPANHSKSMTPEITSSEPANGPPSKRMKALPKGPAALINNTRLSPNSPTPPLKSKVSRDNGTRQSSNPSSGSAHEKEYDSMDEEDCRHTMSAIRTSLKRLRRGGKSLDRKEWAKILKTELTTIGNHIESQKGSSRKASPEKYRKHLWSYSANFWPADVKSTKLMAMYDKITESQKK

Protein translocase subunit SecA (Escherichia coli (strain K12)), sequence (P10408 whole entry): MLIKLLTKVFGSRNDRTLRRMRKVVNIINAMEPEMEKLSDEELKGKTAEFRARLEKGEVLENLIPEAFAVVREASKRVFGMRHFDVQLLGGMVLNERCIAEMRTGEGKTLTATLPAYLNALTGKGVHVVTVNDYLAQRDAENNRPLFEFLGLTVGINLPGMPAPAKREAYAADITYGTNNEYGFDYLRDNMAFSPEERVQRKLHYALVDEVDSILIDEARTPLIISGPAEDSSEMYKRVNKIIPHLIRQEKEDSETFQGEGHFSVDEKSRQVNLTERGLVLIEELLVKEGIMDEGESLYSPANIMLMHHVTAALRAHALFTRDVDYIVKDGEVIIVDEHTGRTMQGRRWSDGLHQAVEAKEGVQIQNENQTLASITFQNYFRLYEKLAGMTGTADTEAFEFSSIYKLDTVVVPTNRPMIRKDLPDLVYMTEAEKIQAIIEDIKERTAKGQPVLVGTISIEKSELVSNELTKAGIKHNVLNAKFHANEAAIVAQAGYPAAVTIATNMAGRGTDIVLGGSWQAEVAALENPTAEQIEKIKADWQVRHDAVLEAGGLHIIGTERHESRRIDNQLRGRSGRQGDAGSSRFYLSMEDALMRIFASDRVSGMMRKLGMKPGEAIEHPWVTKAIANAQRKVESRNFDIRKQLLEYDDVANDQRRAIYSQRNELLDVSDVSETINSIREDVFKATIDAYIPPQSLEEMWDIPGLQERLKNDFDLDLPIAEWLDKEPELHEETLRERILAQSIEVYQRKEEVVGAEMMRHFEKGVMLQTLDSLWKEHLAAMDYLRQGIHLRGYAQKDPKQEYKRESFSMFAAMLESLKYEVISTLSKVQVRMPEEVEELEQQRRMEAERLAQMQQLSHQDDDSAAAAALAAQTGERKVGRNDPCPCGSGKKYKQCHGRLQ
Sialic acid-binding Ig-like lectin 9 (Homo sapiens), sequence (Q9Y336 whole entry): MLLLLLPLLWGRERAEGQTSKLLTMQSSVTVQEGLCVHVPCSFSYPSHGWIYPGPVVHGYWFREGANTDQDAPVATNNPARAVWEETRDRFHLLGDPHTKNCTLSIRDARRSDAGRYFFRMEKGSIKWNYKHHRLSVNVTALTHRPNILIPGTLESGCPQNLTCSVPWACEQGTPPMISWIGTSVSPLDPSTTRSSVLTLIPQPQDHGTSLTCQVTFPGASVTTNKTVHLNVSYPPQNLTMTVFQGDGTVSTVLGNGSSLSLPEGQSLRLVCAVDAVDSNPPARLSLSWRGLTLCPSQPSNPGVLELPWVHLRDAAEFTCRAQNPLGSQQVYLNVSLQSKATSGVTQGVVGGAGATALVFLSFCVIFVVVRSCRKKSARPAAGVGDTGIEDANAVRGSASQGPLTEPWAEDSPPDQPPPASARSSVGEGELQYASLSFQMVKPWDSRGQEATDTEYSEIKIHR

SMILES	Percent Effect [1] [%]	Percent Effect [2] [%]	Percent Effect [3] [%]	Percent Effect [4] [%]	Percent Effect (Trypanosoma cruzi) [%]	Percent Effect [5] [%]	Percent Effect [6] [%]	Percent Effect (Homo sapiens) [%]	Percent Effect [7] [%]	Percent Effect [8] [%]	Percent Effect [9] [%]
Cc1nn(C)c2c(N3CCN(C(=O)C4CCC4)CC3)ncnc12	-0.898	9.33	2.37	-1.34	-6.48	-2.99	13.7	14.9	-15.9	15.4	-9.22
CCN(CC)C(C(=O)NCc1ccc(N2CCCC2)nc1)C(C)C (stereo unspecified)	-6	5.41	-3.6	6.67	-5.94	-4.41	11.9	10.1	2.46	1.24	-4.84
COc1c(C)cnc(CN2CCOC(Cn3nc(C)nc3C)C2)c1C (stereo unspecified)	-3.44	7.59	-1.91	11	1.6	4.94	-8.11	-11.7	2.46	-8.86	0.784
CCn1c(CN2CCC(O)(C(=O)OC)CC2)nc2c(F)cccc21	-3.73	-44.7	-3.77	0.565	8.27	-3.06	7.85	11.3	5.39	9.76	-12.4
Fc1cccc(N2CCCC3(CN(Cc4ccncc4)CCO3)C2)c1 (stereo unspecified)	-2.7	5.33	13.4	2.73	-6.5	6.29	8.02	29.6	6.38	11.5	-3.18
O=C(c1cccnc1-n1cccn1)N1CCN(CC2CC2)CC1	-4.46	5.41	-1.98	1.24	-1.54	-0.952	13.1	-3.39	4.76	0	-1.18
Cc1ncsc1C(=O)NCCn1nc(C2CCNC2)c2cccnc21 (stereo unspecified)	-1.57	-2.67	5.57	1.22	2.17	0.699	3.26	-2.08	0	6.41	1.51
CN(C)C(=O)N1CCN(Cc2ccccc2)[C@@H]2CS(=O)(=O)C[C@@H]21	-0.429	2.7	-4.73	3.84	4.25	-1.43	10.9	4.04	7.94	17.1	-3.7
CN(Cc1ccc(Cl)s1)C(=O)c1cccc(OCC(N)=O)c1	1.02	5.41	0.84	-1.09	-3.09	0.952	11.2	15.1	4.76	14.6	-3.46
O=C(Cc1ccc2c(c1)CCO2)N1CCN(c2cnccn2)CC1	-4.64	-7.89	2.2	-0.444	9.59	-1.53	0.167	5.16	3.43	7.32	-12.2
CCc1csc(CCNC(=O)C2CC(=O)N(C(C)C)C2)n1 (stereo unspecified)	-2.98	15.6	-6.03	4.97	0.0983	-11	8.65	8.23	6.45	13.6	-1.5
CN(C)CCO[C@H]1CN(Cc2cccc(C#N)c2)[C@@H]2COC[C@H]12	-3.05	5.33	0.409	2.27	2.32	-44.6	9.91	-12.1	6.25	17.5	-5.99
Cc1ccccc1-n1ncc(C(=O)N2CCCC2c2cnn(C)c2)c1C (stereo unspecified)	-1.92	10.8	-5.91	-5.79	7.71	-0.924	5.57	-8.29	3.96	18.3	-5.96
Cn1cc(CN2CCc3nc(-c4ccccn4)nc(O)c3C2)cn1	-7.26	2.67	-8.66	8.08	6.69	-3.96	-0.617	-0.651	10.6	29.5	-10.9
COc1cccc(CN2CCCCCC2c2cccc(C)c2)c1O (stereo unspecified)	-3.46	-2.6	18.9	-5.45	-3.25	-3.23	24	21.6	-5.29	-3.85	-9.17
c1ncn(Cc2cnc3n2CCN(Cc2ccsc2)CC3)n1	-7.34	5.33	7.1	2.34	-5.32	-2.1	5.9	14.2	2.13	8.97	2.03

Reference: ChEMBL document CHEMBL3988442, “University of Dundee, Small-Polar-MMV Screening Library” (2021)
